In the library only some 7.5% were active in any assay of this set; here they are far more common.
NPC1 prom act: activates the NPC1 promoter. Potency, µM (titrated, usually from 9.22 µM), without a hit: at the highest dose activation, actives largely listed as activators. Huh7 NPC1 promoter luciferase reporter, 24 h. 320,000 compounds, 2.4% hits; also: % of control where 0% means no effect; nearly all actives have a fitted effect of over 60% in size
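Stable NPC1-promoter luciferase Huh7 line; cpd (DMSO) 24 h, 37 °C, 5% CO2; Amplite luciferase reagent 10 min RT; luminescence readout. qHTS format.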
SMN2 splice enh: increases expression of the SMN2 splice variant. HEK293 SMN2-luciferase splicing reporter, luminescence, 30-36 h. Potency, µM (highest dose often 46.1 µM), without a hit: at the highest dose activity change, positive = activation, usual class: activators. 210,000 compounds, 2.8% hits. AID 1458; also: % of control where 0% means no effect; nearly all actives have a fitted effect of over 55% in size
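qHTS luciferase splicing reporter: luminescence rises when SMN2 exon 7 is included in transfected HEK293 cells. Compound exposure lasted 30-36 h at 37C, with 4.5 mM final sodium butyrate as control, followed by a ONE-Glo read.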
FLuc modulator: counter-screen for miR-21 project: firefly luciferase inhibitors or activators; P08659; purified FLuc, Km substrates, luminescence inhibition; Potency, µM (series often up to 57.5 µM), inactives show at the top dose activity change, negative = inhibition, usual class: inhibitors; 360,000 compounds, 6.9% hits;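 also: plate controls were vehicle for no effect and reference inhibitor for full effect; nearly all actives have a fitted effect of over 55% in size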
Target sequence (P08659 whole entry, looked up): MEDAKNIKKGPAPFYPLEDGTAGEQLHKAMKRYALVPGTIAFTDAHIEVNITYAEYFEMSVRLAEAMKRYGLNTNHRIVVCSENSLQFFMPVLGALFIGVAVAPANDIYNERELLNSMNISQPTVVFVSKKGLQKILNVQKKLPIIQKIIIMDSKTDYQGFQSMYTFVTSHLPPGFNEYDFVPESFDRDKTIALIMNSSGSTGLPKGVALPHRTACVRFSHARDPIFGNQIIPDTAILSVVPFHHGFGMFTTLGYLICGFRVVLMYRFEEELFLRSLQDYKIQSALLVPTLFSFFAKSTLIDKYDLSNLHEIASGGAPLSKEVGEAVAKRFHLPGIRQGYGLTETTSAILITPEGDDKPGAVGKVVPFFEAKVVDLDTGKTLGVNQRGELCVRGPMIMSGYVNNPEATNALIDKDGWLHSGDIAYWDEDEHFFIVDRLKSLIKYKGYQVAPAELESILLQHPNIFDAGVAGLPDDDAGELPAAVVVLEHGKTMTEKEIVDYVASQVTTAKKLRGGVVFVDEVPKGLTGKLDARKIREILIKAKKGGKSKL
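Purified P. pyralis luciferase, 10 nM final, with Km-level 10 uM D-luciferin and 10 uM ATP in 50 mM Tris acetate pH 7.5, 10 mM Mg acetate, 0.01% Tween-20, 0.05% BSA; 6-point qHTS titration about 60 µM downward; luminescence read.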
Rab9 prom act: activators of Rab9 promoter | Potency, µM (series often up to 9.22 µM), for the others: top-dose activation, negative = inhibition, usual class: activators | 320,000 compounds, 2.8% hits | Huh7 Rab9 promoter-luciferase reporter, luminescence, 24 h; also: % of control where 0% means no effect; nearly all actives have a fitted effect of over 60% in size
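Cell-based reporter: Huh7 stable for Rab9 promoter-driven luciferase, plated in reduced-serum medium with 10% FBS at 1500 cells/well, compound-treated 24 h at 37 °C, luminescence read after 10 min reagent.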
ELG1 genotox: inducers of genotoxicity in HEK293T ELG1-luciferase cells. HEK293T ELG1-luciferase reporter, luminescence, 16 h. AID 504466. 330,000 compounds, 1.3% hits. Potency, µM (titrated, usually from 46 µM), for inactives: at the highest dose activity change, positive = activation, actives largely listed as activators; also: % of control where 0% means no effect; nearly all actives have a fitted effect of over 60% in size
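Genotoxic stress is detected as increased luminescence from luciferase-tagged ELG1 in HEK293T cells, measured with ONE-Glo after a 16 hr treatment at 37 °C.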
An asterisk follows results filed as active; ? = inconclusive; . = no result shown; [ ] = remark or other dose. Calls follow the shape of the dose curve; as a rule, active = well fitted curve in the direction sought with a large enough effect; inconclusive = small, poorly fitted or top-dose-only effect, or another doubt; inactive = no such curve, though single readings can be large; an effect the other way counts as inactive or inconclusive. Potency is read from the fitted curve at half-maximal effect.

SMILES	NPC1 prom act	SMN2 splice enh	FLuc modulator	Rab9 prom act	ELG1 genotox
CSC1=NSC2=NC(=O)/C(=C\c3ccc(OC(=O)c4ccco4)cc3)C(=N)N12	3.5µM*	.	19µM*	1.6µM*	?
N#CCSc1ccc2nc(-c3ccccc3)cn2n1	2.8µM*	.	7.6µM*	2µM*	?
CCC(C)NC(=O)CC(c1ccccc1)c1cc(C)ccc1O (stereo not drawn)	-5%	-11%	1%	3%	-2%
CCN(c1ccc(Cl)cc1)S(=O)(=O)c1nnc(NC(=O)c2ccccc2C)s1	.	.	4%	.	.
COc1cccc(NC(=O)C(=O)NCC(c2cccnc2)N2CCN(c3ccccc3)CC2)c1 (stereo not drawn)	.	.	-11%	.	.
Cc1ccccc1OCc1nnc2c3cnn(C)c3ncn12	3.2µM*	19%	21µM*	4µM*	?
O=C(CNC(=O)c1cccc(OC(F)F)c1)OCc1cc(=O)n2cc(Br)ccc2n1	1%	11%	5%	-4%	2%
Cc1ccc(CNC(=O)Nc2cccs2)cc1	?	16µM*	12µM*	?	14%
Cc1ccc(C)c(C(C)NC(=O)c2ccc(Br)o2)c1 (stereo not drawn)	-5%	-21%	4%	-6%	-6%
CSc1ccc(CN2CCC(Oc3ccc(C(=O)N4CCCC4)cc3)CC2)cc1	0%	.	-1%	-6%	-4%
COc1ccc(/C=C/C(=O)NC(=S)NNC(=O)c2cnccn2)cc1	-15%	.	17µM*	-24%	?
Nc1ccc(/C=C/c2ccc3ncccc3c2)cc1	0.45µM*	.	0.3µM*	0.28µM*	?
Cc1cc(O)c(/C=N/OCc2ccc(Cl)cc2Cl)c(=O)o1	-1%	-11%	?	-2%	-6%
COc1ccc(-c2noc(N3CCC(C(=O)N(C)c4cc(Cl)ccc4OC)CC3)n2)cc1	.	.	-8%	.	.
O=C(O)/C=C/c1cccc(NC(=O)c2ccc(Cl)cc2)c1	-4%	.	-4%	-4%	4%
C/C(=N\N(C)C)C1=C(O)c2ccccc2C1=O	17%	23%	?	17%	14%
O=C(NC1CCCCC1)c1ccc(CSc2nc3cccnc3n2Cc2ccccc2F)cc1	.	.	-16%	.	.
Cc1nc(-c2ccc(C(=O)NCCO)cc2)cs1	3%	-8%	?	25%	?
CN(C)c1ccc(/C=C/C(=O)c2ccc3c(c2)OCO3)cc1	?	.	2.7µM*	?	?
COc1cccc(OC)c1C(=O)Nc1cccc(-c2cn3ccsc3n2)c1	.	.	24µM*	.	.
CNc1nc(N2CCc3ccccc32)ncc1F	2.5µM*	?	5.4µM*	2.2µM*	?
c1ccc(-n2cnc3cc(NCc4cccs4)ccc32)cc1	?	17%	2.1µM*	1µM*	?
Cc1cc(C)c(C#N)c(SCC(=O)Nc2nnc(-c3ccccc3)s2)n1	-4%	.	4%[2.3 µM]	-2%	0%
Cc1ccc(CNC(=O)CCn2cc(-c3ccc(C)cc3)nc2-c2ccncc2)cc1	-4%	.	1%	4%	-1%
Cc1ccc2c(c1)Sc1c(ccc3ccccc13)N2	?	.	12µM*	2.5µM*	?
SMILES	NPC1 prom act	SMN2 splice enh	FLuc modulator	Rab9 prom act	ELG1 genotox
COc1cccc(OCCCCSc2ncccn2)c1	13%	18%	?	16%	?
c1ccc(C[C@@H](Nc2cccnc2)c2ccccc2)cc1	.	-18%[9.22 µM]	.	.	.
CC1Cn2c(nc(=O)c3c2NCN(CCc2ccccc2)C3)S1 (stereo not drawn)	-5%	.	-1%	-2%	15%
O=C(CSc1nc2[nH]ncc2c(=O)n1-c1ccccc1Br)NCc1ccccc1Cl	-8%	5%	0%	-4%	-2%
CCOC(=O)C1=NN(c2ccc(OC)cc2)C2C(=O)N(c3ccccc3OC)C(=O)C12 (stereo not drawn)	1%	.	1%	-10%	3%
COc1ccc(NC(=O)Nc2nnc(N3CCCCC3C)s2)cc1OC (stereo not drawn)	-2%	-4%	17µM*	-5%	1%
CCn1c(NCc2ccccc2Cl)nc2ccccc21	19%	?	19µM*	29%	1%
O=C(OCc1ccccc1)c1cccc(-c2nnn(Cc3ccccc3)n2)c1	27%	7.9µM*	-3%	17%	?
CCc1ccc(C(=O)Cn2ccsc2=N)cc1	1.6µM*	.	1.3µM*	0.71µM*	?
CCN(CC)CCNC(=O)c1ccc(NC(=O)/C=C/c2ccc3ccccc3n2)cc1	-2%	.	-4%	8%	4%
Cc1cc(C)cc(OCc2ccc(C(=O)NN)o2)c1	0%	.	-2%	-3%	-1%
c1ccc(-c2cc(-c3nc4ccccc4[nH]3)c3ccccc3n2)cc1	1%	-100%	?	-1%	-17%
O=c1[nH]c(SCc2nc3c(cnn3-c3ccccc3)c(=O)[nH]2)nc2ccccc12	?	18µM*	?	2µM*	8%
Cc1cccc(CNc2ncncc2-c2ccccc2C(F)(F)F)c1	.	-7%	.	.	.
Cc1ccc(-n2cccc2/C=C2/C(=N)N3C(=NC2=O)SN=C3S(C)(=O)=O)cc1	-1%	-15%	19µM*	2%	0%
Cc1nn(-c2ccccc2)c(C)c1/C=N\NS(=O)(=O)c1ccc(Cl)cc1	1%	2%	1%	-1%	1%
COc1ccc(/C=N/Nc2nncc3ccccc23)cc1	0.28µM*	0.71µM*	0.17µM*	0.2µM*	0.26µM*
COc1ccc(-c2cc(=O)c3cc(C)ccc3[nH]2)cc1	3.2µM*	7.1µM*	1.7µM*	3.2µM*	13µM*
COc1ccc2sc(NC(C)=O)nc2c1	2.5µM*	18µM*	17µM*	?	9.2µM*
O=C(CSc1nnc(SCc2cccc3ccccc23)s1)c1ccc2c(c1)OCO2	4%	3%	?	13%	2%
CC(CCC(=O)O)(c1cc(Br)c(O)c(Br)c1)c1cc(Br)c(O)c(Br)c1	.	6%[9.22 µM]	.	.	.
Cc1c(C(=O)NCc2ccco2)oc2ccccc12	1%	.	-7%	10%	9%
CN(C(=O)c1ccccc1C(=O)OCC(=O)c1ccc(F)c(F)c1)C1CCCCC1	-1%	.	2%	1%	-5%
COc1cccc(-c2nnc(-c3ccc(C)o3)o2)c1	1.1µM*	2.8µM*	1.7µM*	0.71µM*	?
CCOC(=O)c1ccc(CN(Cc2ccc(F)cc2)S(=O)(=O)c2ccc(F)cc2)cc1	.	.	-8%	.	.
Cc1cccc(OCC(=O)Nc2nccs2)c1C	0.35µM*	.	1.5µM*	0.35µM*	2.1µM*
COC(=O)N1[C@H](C)C=C[C@]1(Cc1ccccc1)C(=O)NCc1ccc(N(C)C)cc1	.	13µM*	.	.	.
Cc1csc2nc(COC(=O)c3cccc(NC(=O)COc4ccccc4Cl)c3)cc(=O)n12	.	.	1.2µM*	.	.
Cc1nn(Cc2ccccc2)c(C)c1/C=N/NC(=O)c1ccccc1O	-8%	.	7.6µM*	-8%	2%

Source: PubChem BioAssay
